Values joined by “and” are separate entries in the source; they are usually repeats but may differ in a detail not shown here. Equal values may be shown once. Inconclusive results are not listed. A call without a number means that no potency is given here. Values without a mark were called inactive. Active and inactive are the calls of the source. Unless noted, calls come from the whole dose curve.

Test system in one test: not listed separately
In words: qHTS assay to identify small molecule antagonists of the thyroid receptor (TR) signaling pathway (AID 743065; active = well fitted inhibition curve with a large enough effect in the repeat runs; note: nearly all actives have a fitted effect of over 55% in size; note: potency is the fitted concentration of half-maximal effect). As to conditions: GH3.TRE-Luc, T3-stimulated luciferase inhibition, 23.5 h; series mostly up to 70.3 µM. The method in brief:
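GH3.TRE-Luc rat pituitary cells (two TREs driving luciferase) were dosed with compound, then stimulated with 1 nM T3 (final) for 23.5 h at 37 C. ONE-Glo luminescence was the read-out, with CellTiter-Fluor fluorescence as the cytotoxicity counter-screen.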
On to `C=CC(C)(O)CC/C=C(/C)CCC=C(C)C` (stereo unspecified), for which the Potency entry was “inactive”.
Same read-out and setting: to `CC/C=C/CCO` belongs “inactive”; to `O=C(NC1CCN(CCc2c[nH]c3ccccc23)CC1)c1ccccc1`, 26.6 µM (active).
Still for that read-out and setting: the result for `Cc1c(-c2cccnc2)c2ccccc2n1CCCCC(=O)O` reads “inactive”.
`O=C1c2ccccc2C(=O)c2c1ccc(O)c2O`: the Potency entry is “inactive”.
For the compound `CC1=CC(=C(c2ccc(N)cc2)c2ccc(N)cc2)C=CC1=N`, the Potency was 10.6 µM (active).
Still for that read-out and setting: to `O=[N+]([O-])c1ccc(Cl)cc1Cl` belongs “inactive”; to `C/C=C1\[C@H]2C=C(C)C[C@]1(N)c1ccc(=O)[nH]c1C2`, “inactive”; to `Cc1cc(SC2=C(O)C[C@@](CCc3ccc(N)cc3)(C(C)C)OC2=O)c(C(C)(C)C)cc1CO`, “inactive”.
Take `O=C(OC1C[C@H]2CC[C@@H](C1)[N+]21CCCC1)C(O)(c1ccccc1)c1ccccc1` (stereo partly specified): the Potency result was “inactive”.
Same read-out and setting: to `CC(C)C[C@H](NC(=O)[C@H](Cc1ccccc1)NC(=O)c1cnccn1)B(O)O` belongs 23.7 nM (active) and 16.8 nM (active); to `CCOCCn1c(N2CCCN(C)CC2)nc2ccccc21`, “inactive”; to `CC/C=C\CCO`, “inactive”.
Consider `C[C@H](CN1CCCC1)C(=O)c1ccc(C(F)(F)F)cc1`, for which the Potency is 26.6 µM (active).
The same measure, in the same setting: the result for `CC(=O)Nc1ccccc1O` reads “inactive”; that for `O=C(O)CNc1ccccc1`, “inactive”.
Still for that read-out and setting: to `Cc1nc2sccn2c(=O)c1CCN1CCC(=C(c2ccc(F)cc2)c2ccc(F)cc2)CC1` belongs 26.6 µM (active).
On the same count and under the same terms, the result for `O=C(O)COCC(=O)O` reads “inactive”; that for `Cc1ccc(NC(=O)c2ccc(CN3CCN(C)CC3)cc2)cc1Nc1nccc(-c2cccnc2)n1`, 26.6 µM (active).
For `CCC(C)C1N=C(C)C(C)S1` (stereo unspecified), the Potency entry is “inactive”.
On the same count and under the same terms, the result for `CCCN(C1CCN(C(=O)C2CCNCC2)CC1)[C@@H]1CCc2ccc(OC)cc2C1` reads 54.5 µM (active).

A further test concerns thyroid hormone receptor (rat, GH3 cells). As to the kind of experiment: qHTS assay to identify small molecule agonists of the thyroid receptor (TR) signaling pathway (AID 743066). To be noted: GH3.TRE-Luc cells, TR agonist luciferase, 24 h; series mostly up to 83.9 µM.
In the case of `C=CC(C)(O)CC/C=C(/C)CCC=C(C)C` (stereo unspecified), the compound was classed as inactive.
The same measure, in the same setting: to `CC/C=C/CCO` belongs “inactive”.
With `C[C@@H](O)[C@H]1C(=O)N2C(C(=O)O)=C(S[C@@H]3CN[C@H](CNS(N)(=O)=O)C3)[C@H](C)[C@H]12`, the call was inactive.
On the same count and under the same terms, the result for `O=C(NC1CCN(CCc2c[nH]c3ccccc23)CC1)c1ccccc1` reads “inactive”.
Still for that read-out and setting: the result for `Cc1c(-c2cccnc2)c2ccccc2n1CCCCC(=O)O` reads “inactive”; that for `COc1ccc(C(=O)c2ccc(C)cc2)c(O)c1`, “inactive”; that for `O=C(O)c1cc(C(=O)O)c(C(=O)O)cc1C(=O)O`, “inactive”.
The same measure, in the same setting: to `OCCc1ccncc1` belongs “inactive”.
With `CC(C)(C(=O)O)c1ccc(C(O)CCCN2CCC(C(O)(c3ccccc3)c3ccccc3)CC2)cc1` (stereo unspecified), the call was inactive.
As for `C1CCN(CN2CCCCC2)CC1`, the compound was called inactive.
For `O=C1c2ccccc2C(=O)c2c1ccc(O)c2O`, the compound was called inactive.
For the compound `CC1=CC(=C(c2ccc(N)cc2)c2ccc(N)cc2)C=CC1=N`, the activation is -3.23% [at 8.08 µM].
With `O=[N+]([O-])c1ccc(Cl)cc1Cl`, the result was inactive.
Same read-out and setting: the result for `CCCCCCCCCCCCSC#N` reads “inactive”; that for `COc1cc(CNC(=O)CCCC/C=C/C(C)C)ccc1O`, “inactive”; that for `Cc1cc(SC2=C(O)C[C@@](CCc3ccc(N)cc3)(C(C)C)OC2=O)c(C(C)(C)C)cc1CO`, “inactive”.
The same measure, in the same setting: the result for `O=C(OC1C[C@H]2CC[C@@H](C1)[N+]21CCCC1)C(O)(c1ccccc1)c1ccccc1` (stereo partly specified) reads “inactive”; that for `CCOCCn1c(N2CCCN(C)CC2)nc2ccccc21`, “inactive”.
As to `CC/C=C\CCO`, the call was inactive.
The same measure, in the same setting: to `CC(=O)c1ccc(Cl)c(Cl)c1Cl` belongs “inactive”.
On the same count and under the same terms, to `C[C@H](CN1CCCC1)C(=O)c1ccc(C(F)(F)F)cc1` belongs “inactive”; to `C=CCCC`, “inactive”; to `CC(=O)Nc1ccccc1O`, “inactive”.
Still for that read-out and setting: the result for `O=C(O)CNc1ccccc1` reads “inactive”.
With `CC(C)CC(C)(C)C`, the result was inactive.
On the same count and under the same terms, the result for `O=C1OC(=O)C2CC=CCC12` (stereo unspecified) reads “inactive”; that for `SCCOCCOCCS`, “inactive”; that for `S=c1[nH][nH]c(=S)s1`, “inactive”.
The same measure, in the same setting: the result for `CC(C)(C)c1ccc(CCC=O)cc1` reads “inactive”; that for `O=C(O)c1ccccc1-n1cc(C(=O)O)c(=O)c2cc(Nc3c(F)cc(F)cc3Cl)c(Cl)cc21`, “inactive”.
The same measure, in the same setting: to `O=C(O)COCC(=O)O` belongs “inactive”; to `NC(=O)c1ccccc1`, “inactive”; to `CCC(C)C1N=C(C)C(C)S1` (stereo unspecified), “inactive”.
Take `CCN(CCCCOC(=O)c1ccc(OC)c(OC)c1)C(C)Cc1ccc(OC)cc1` (stereo unspecified): the compound was called inactive.
Same read-out and setting: the result for `CCCN(C1CCN(C(=O)C2CCNCC2)CC1)[C@@H]1CCc2ccc(OC)cc2C1` reads “inactive”.
